From PubChem
Sfp PPTase inh – inhibitors of Bacillus subtilis Sfp phosphopantetheinyl transferase; Q9F4F7; Biochemical Sfp PPTase activity, qHTS; Potency, µM, inactives show largest response in the series, negative = inhibition, most hits filed as inhibitors; actives 3.5% (n = 310,000); AID 1490;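 further: the enzyme is Sfp with the accession as filed and its product quenches rhodamine fluorescence; 0% = enzyme reaction without inhibitor and -100% = no enzyme wells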
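With Hepes-Na pH 7.6 buffer containing 10 mM MgCl2, Sfp (15 nM) modified BHQ-2-YbbR (12.5 uM) using rhodamine-CoA (5 uM). Two reads 30 minutes apart at 525/598 nm yielded each well's rate.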
PINK1 modulator – modulators of PINK1 expression; actives 0.2% (n = 410,000); AID 624263; Potency, µM (titrated, usually from 76.6 µM), for the others: at the highest dose activation (PINK1 increase), most hits filed as activators; PINK1 immunofluorescence, high-content cytometry, 24 h; active means well fitted activation curve with a large enough effect; inconclusive means small, poorly fitted or top-dose-only effect; cell line not stated here; further: % of control where 0% means no effect; nearly all actives have a fitted effect of over 65% in size
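Decision-based qHTS: stable cells, 24 h exposure to five compound concentrations, CCCP as control. Fixed cells stained for PINK1 plus nuclear, mitochondrial and cell markers, cytometer read.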
RORg inh – blocks mouse ROR gamma transcriptional activity. Drosophila S2 Gal4-RORgamma UAS-luciferase reporter, 20 h. Potency, µM (series often up to 53.6 µM), inactives show at the top dose activity change, negative = inhibition, actives largely listed as inhibitors. actives 5.4% (n = 310,000); further: on the % scale 0 is the no-effect control and ±100 the full control effect; nearly all actives have a fitted effect of over 60% in size
Target sequence (P51450 whole entry, looked up, the tested form may be a part): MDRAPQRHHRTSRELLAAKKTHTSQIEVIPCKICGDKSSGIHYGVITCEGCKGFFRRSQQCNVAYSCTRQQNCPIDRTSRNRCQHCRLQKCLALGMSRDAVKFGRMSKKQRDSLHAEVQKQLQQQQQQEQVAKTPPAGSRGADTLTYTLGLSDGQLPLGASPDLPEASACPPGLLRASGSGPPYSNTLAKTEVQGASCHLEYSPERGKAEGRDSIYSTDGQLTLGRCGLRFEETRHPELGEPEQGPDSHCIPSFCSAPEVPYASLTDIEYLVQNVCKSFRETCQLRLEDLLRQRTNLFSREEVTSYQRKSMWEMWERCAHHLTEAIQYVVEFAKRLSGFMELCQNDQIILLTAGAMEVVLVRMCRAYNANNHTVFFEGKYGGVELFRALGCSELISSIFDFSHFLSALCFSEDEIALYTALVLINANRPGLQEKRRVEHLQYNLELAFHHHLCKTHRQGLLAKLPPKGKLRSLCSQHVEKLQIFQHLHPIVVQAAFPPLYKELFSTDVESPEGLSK
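Luciferase reporter read in Schneider cells carrying Gal4-RORγ (mouse) and UAS-Photinus luciferase; cells given compound 1 h before 700 uM copper sulfate induction, then incubated 20 h at ambient temperature.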
Epigenetic reg – epigenetic control regulation, reporter derepression; murine LDR cells, GFP reporter derepression, 30 h; Potency, µM (titrated, usually from 53.9 µM), inactives show at the highest dose GFP activation, usual class: activators; actives 0.2% (n = 280,000); AID 1865; further: % of control where 0% means no effect; nearly all actives have a fitted effect of over 60% in size
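In this reporter-derepression format, murine cells bearing a silenced integrated CMV-GFP locus incubate with test compound (30 h, 37 C), then are washed and imaged; fluorescent objects of 20–120 um count as induced cells.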
ClpP mod – qHTS Assay for Activators of ClpP; ATP-dependent Clp protease proteolytic subunit (Bacillus subtilis (strain 168)), P80244; purified B. subtilis ClpP, FRET peptide cleavage, 20 min; Potency, µM (highest dose often 57.5 µM), for the others: at the highest dose activity change, negative = active; actives 1.9% (n = 340,000); AID 651965, 2013; active means well fitted falling curve with a large enough effect; inconclusive means small, poorly fitted or top-dose-only effect; inactive means no such curve, though single readings can be large or run the other way; further: the source files actives as falling curves though it sought activators and does not explain the sign; nearly all actives have a fitted effect of over 65% in size
Target sequence (P80244 whole entry, looked up): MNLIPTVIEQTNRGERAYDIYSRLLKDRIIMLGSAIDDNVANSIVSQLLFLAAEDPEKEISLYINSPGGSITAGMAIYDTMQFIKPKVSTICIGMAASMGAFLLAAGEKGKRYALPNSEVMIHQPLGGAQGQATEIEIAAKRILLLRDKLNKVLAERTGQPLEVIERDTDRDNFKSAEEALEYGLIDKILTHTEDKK
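Buffer: 100 mM Tris/HCl pH8, 100 mM KCl, 0.05% low protease BSA, 2.5% glycerol, 0.01% Tween-20. ClpP 10 microg/mL final; 20 min RT; delta FRET normalized to ADEP and DMSO controls.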
VP16 counter – inhibits Gal4-VP16 luciferase reporter, ROR gamma counter-screen; Potency, µM (top dose mostly 53.6 µM), inactives show at the top dose activity, negative = inhibition, most hits filed as inhibitors; Drosophila S2 Gal4-VP16 UAS-luciferase, luminescence, 20 h; actives 3.5% (n = 310,000); AID 2546;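 further: Gal4-VP16 expression switched on by copper sulfate through the metallothionein promoter; on the % scale 0 is the no-effect control and ±100 the full control effect; nearly all actives have a fitted effect of over 50% in size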
* = called active by the depositor; ? = inconclusive; · = no result shown; ! = a repeat was not active; [ ] = dose if it differs, or a comment. Compounds with a hit are over-represented: about 8.1% of the library has one in this group of screens. Unless noted, the call rests on the fitted dose curve; in most records, active means well fitted curve in the direction sought with a large enough effect; inconclusive means small, poorly fitted or top-dose-only effect, or another doubt; inactive means no such curve, though single readings can be large; an effect the other way counts as inactive or inconclusive. Potency means the concentration at half of the fitted maximal effect.

SMILES	Sfp PPTase inh	PINK1 modulator	RORg inh	Epigenetic reg	ClpP mod	VP16 counter
S=c1[nH]nc(COc2ccc(Cl)cc2)n1Cc1ccccc1	26.4%	6.3%	2.51µM*	1.1%	-2.7%	?
S=C(c1nc2ccccc2[nH]1)N1CCOCC1	25.1µM*	-1.9%	5.01µM*	0.9%	-1.3%	6.31µM*
Cc1[nH]n(-c2ccc([N+](=O)[O-])cc2)c(=O)c1C=NCCc1ccc(S(N)(=O)=O)cc1	-25.5%	8.0%	-17.8%	2.8%	·	-1.7%
Cc1ccc2oc(=O)n(CCNC(=O)Nc3ccc(C)c(F)c3)c2c1	·	1.6%	·	19.8%	-0.1%	·
CCCCCCC(C)n1[nH]c(=O)c2c(C)cc(=O)[nH]c21 (stereo not drawn)	-31.7%	3.6%	7.08µM*	-10.5%	0.6%	3.98µM*
CCNc1nc(NCC)n2c(SC(C(=O)Nc3cc(C)ccc3OC)c3ccccc3)nnc2n1 (stereo not drawn)	50.1µM*	-4.6%	31.4%	-2.0%	-2.4%	-2.1%
S=C(NCc1ccccc1)Nc1ccc2ccccc2c1	4.5%	?	3.98µM*	·	-0.7%	11.2µM*
Cc1cc(C)cc(NS(=O)(=O)c2ccc(N3CCCCS3(=O)=O)cc2)c1	·	0.4%	·	-3.1%	-2.2%	·
N/C(Cc1ccc([N+](=O)[O-])cc1)=N\OC(=O)C(c1ccccc1)c1ccccc1	10.2%	·	?	-1.9%	0.8%	10µM*
CCNc1ccc(S(=O)(=O)NCCN(C)C)cc1[N+](=O)[O-]	7.6%	-0.1%	10.3%	-0.3%	-0.5%	16.5%
COc1ccc(N=Nc2ccc(O)c3ncccc23)cc1	13.9%	5.7%	0.126µM*	-1.2%	1.2%	?
Cc1ccc(C(=O)N/N=C/c2ccc(-c3cccc(C(F)(F)F)c3)o2)cn1	12.0%	17.0%	3.55µM*	0.0%	-0.3%	10µM*
CCCC[n+]1ccn(-c2nc3ccccc3nc2[N-]S(=O)(=O)c2ccc(Br)cc2)c1	-1.4%	4.2%	13.7%	0.9%	·	7.0%
CCCN1CCN(c2cc3c(cc2F)c(=O)c(S(=O)(=O)c2ccc(Cl)cc2)cn3C)CC1	·	2.4%	·	-0.2%	15.8µM*	·
CCOC(=O)c1c(C)nc(C)c(C(=O)OCC)c1-c1ccc(O)c(OC)c1	31.6µM*	0.1%	39.4%	-1.3%	·	-4.0%
N=c1c(C(=O)NCc2ccc(F)cc2)cc2c(=O)n3ccccc3nc2n1Cc1ccco1	-6.2%	-1.4%	21.5%	2.1%	-15.1%	?
O=C(NCc1cccnc1)[C@@H]1CC=C[C@@H]2CCN(C3CCCCC3)C(=O)[C@@H]21	·	·	·	·	0.6%	·
O=C(CCN1CCN(C(c2ccccc2)c2ccccc2)CC1)N/N=C/c1ccc(O)cc1	6.0%	2.8%	-7.0%	-1.0%	-10.8%	19.1%
CCN(CC(=O)Nc1c(F)cccc1F)C(=O)C1CCCN(C(=O)c2ccc(Cl)cc2)C1 (stereo not drawn)	8.6%	1.0%	10µM*	·	0.4%	11.2µM*
O=C(CCn1cnc2onc(-c3ccc(F)cc3)c2c1=O)N1CCN(c2ccccc2F)CC1	·	-0.6%	·	-0.4%	-1.2%	·
CNC(=S)N/N=C(\C)c1ccc(N2CCOCC2)cc1	50.1µM*	0.4%	7.94µM*	?	?	?
COc1cc(N=Nc2cccc(S(N)(=O)=O)c2)c2ccccc2c1N	?	0.4%	11.2µM*	31.6µM*	·	-1.2%
COC(=O)c1ccc(/C=C/c2ccc3cccc(OC)c3n2)cc1	44.7µM*	4.7%	-43.5%	-1.0%	12.6µM*	0.1%
CC1(C)CC(=O)C(C(c2ccc(F)cc2)C2C(=O)CC(C)(C)CC2=O)C(=O)C1	-32.9%	-0.6%	-1.6%	-0.6%	1.0%	-19.1%
CCOC(=O)C1CCN(C(=O)C2CCN(S(=O)(=O)c3c(C)noc3/C=C/c3ccc(C)cc3)CC2)CC1	·	0.2%	·	-1.7%	-24.9%	·
SMILES	Sfp PPTase inh	PINK1 modulator	RORg inh	Epigenetic reg	ClpP mod	VP16 counter
CC(C)Oc1ccc(CNC(=S)N/N=C/c2cccnc2)cc1	7.5%	5.2%	3.98µM*	-0.1%	-2.4%	12.6µM*
COc1ccccc1/C=C/C(=O)OCCN1CCOCC1	-4.7%	0.0%	-14.4%	3.2%	25.1µM*	?
COc1ccc(C(=S)N2CCOCC2)cc1OC(=O)c1ccccc1	56.2µM*	5.8%	-0.6%	·	·	-1.0%
S=C(Cc1ccccc1)NCCc1ccccc1	·	1.6%	·	·	-1.0%	·
COc1ccc(-c2ccc(SCC(=O)NCc3ccco3)nn2)cc1	5.8%	1.6%[38.3 µM]	-12.0%[10 µM]	1.9%	-2.9%	-1.5%
CC(=O)N1[C@H](Cc2ccccc2)C=C[C@]1(C)C(=O)NCc1ccc(C)o1	44.7µM*!	2.6%	1.0%	1.4%	0.2%	-12.2%
CCn1c(-c2cccc(OC)c2)nc2cc(NC(C)=O)cc(C(=O)N3CCCC(C(C)=O)C3)c21 (stereo not drawn)	·	0.1%	·	·	·	·
CC(=O)Oc1ccc(-c2nc(-c3ccccc3)no2)cc1	·	0.5%	·	·	1.4%	·
COc1cccc(NC(=S)N2CCN(C/C=C/c3ccccc3)CC2)c1	-5.5%	-0.3%[38.3 µM]	10µM*	-3.5%	2.3%	?
Cc1ccccc1C(=O)NC1(C(F)(F)F)C(=O)Nc2c1c(=O)[nH]c(=O)n2-c1ccc(F)cc1 (stereo not drawn)	·	-0.2%	·	-1.0%	0.2%	·
CC(C)OC(=O)c1cn(-c2ccccc2)nc1-c1ccco1	8.91µM*	3.0%	-9.4%[0.365 µM]	0.0%	0.6%	·
COc1ccc(CNC(=S)NCc2ccc(OC(C)C)cc2)cc1	-2.6%	1.5%	?	2.6%	·	-22.0%
NC(=O)c1c(N)sc2c1CCC2	22.4µM*	1.9%	4.7%	-0.2%	·	0.3%
CC(C)CCn1nnc2sc(-c3ccccc3)cc2c1=O	·	6.3%	·	-2.6%	-10.2%	·
CCOc1ccccc1/C=C/c1onc(C)c1S(=O)(=O)N1CCC(C(=O)N2CCCCC2)CC1	·	0.1%	·	-0.2%	-0.9%	·
CCS(=O)(=O)c1ncc(Cl)c(C(=O)N(Cc2ccccc2)c2ccc(OC)cc2)n1	·	-1.2%	·	0.0%	-3.0%	·
Cc1ccc(-n2nc3c(N4CCC(C(=O)NC5CCC(C)CC5)CC4)nnc(C)c3c2C)cc1 (stereo not drawn)	·	1.0%	·	?	?	·
CC(C)(C)S(=O)(=O)c1cnc2c(-c3ccsc3)cnn2c1N	-8.3%	10.4%	4.47µM*	7.1%	·	-3.1%
O=[N+]([O-])c1ccc(O)c2ncccc12	-24.9%	-0.3%	0.282µM*	6.31µM*	-0.5%	0.562µM*
CCOC(=O)Cc1c[nH]c(=S)[nH]c1=O	79.4µM*	-0.7%	19.4%	1.1%	·	-0.5%
CN1CCN(C(=O)c2ccc3c(c2)N(Cc2c(F)cccc2Cl)C(=O)c2ccccc2S3)CC1	·	3.8%	·	1.1%	-3.9%	·
CCc1ccc(OCC(=O)NNC(=O)c2cnccn2)c(Br)c1	20.1%	0.1%	?	·	-2.3%	6.31µM*
O=C(/C=C/c1ccc(F)cc1)Nc1ccc(S(=O)(=O)N2CCOCC2)cc1	7.6%	3.6%	-1.3%	·	-5.3%	0.9%
